Among all 370,000 compounds or so, about 5,400 (1.5%) were called active. The entries come from a sample that favours actives as a whole. A number with no mark means an inactive call.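 How the source made its calls: active means activation above the mean of all tested compounds plus 3 SD (cut at about 5.5% in these data); inactive means the rest.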
test system: DAF-12 nuclear receptor (Haemonchus contortus); assay: hcDAF-12 driven luciferase reporter activation – cell-based, luminescence, HEK293, lit1-tk-luc reporter, primary screen (AID 652067); conditions: HEK293 hcDAF-12 lit1-tk-luc reporter, at 6.8 µM, stronger effect = higher value, 0% DMSO, 100% Δ7-dafachronic acid;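 further: 100% = response to 3 µM Δ7-dafachronic acid high control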

| Structure (SMILES) | activation |
| --- | --- |
| Cc1ccc(S(=O)(=O)N(C)C)cc1NC(=O)C(C)OC(=O)c1ccc2ccccc2n1 (stereo not given) | 0.62% |
| O=C(COc1cccc(Cl)c1)NCc1ccccc1 | 6.74% (active) |
| Cc1ccc(-n2c(SCC(=O)Nc3ccc(S(=O)(=O)Nc4nccs4)cc3)nnc2-c2ccccn2)cc1 | -0.18% |
| COc1cc(SC)ccc1C(=O)Nc1cc(C)ccn1 | 9.16% (active) |
| CN(C(=O)COC(=O)c1cc(-c2ccco2)nc2ccccc12)C1CCS(=O)(=O)C1 (stereo not given) | 1.58% |
| COC(=O)[C@]12C[C@H](CC(=O)NCCC(C)C)C(=O)N(CCc3ccc(OC)c(OC)c3)C1=C[C@H](C(C)(C)C)O[C@@H]2C | -0.99% |
| Cc1cc(NS(=O)(=O)c2ccc(NC(=O)CSc3nnc(SCc4ccc(F)cc4)s3)cc2)nc(C)n1 | 0.88% |
| CC(C)CNc1cccc2c1S(=O)(=O)N[C@H](CC(C)C)CO2 | -1.3% |
| O=C(Nc1cccc2cccnc12)c1cccc(Cl)c1 | 5.97% (active) |
| COCCCNC(=O)C[C@H]1C[C@@]2(C(=O)OC)C(=C[C@H](C(C)(C)C)O[C@@H]2C)N(Cc2ccc(Cl)cc2Cl)C1=O | 0.08% |
| Cc1cc(N2CCN(C(=O)OC(C)(C)C)C[C@H]2C)ccc1N1CCN(Cc2ccccc2)[C@H](C)C1 | 1.47% |
| Cc1ccc(NN=Nc2nc3c([nH]2)c(=O)n(C)c(=O)n3C)cc1 | 9.25% (active) |
| C[C@H](O)[C@@H]1C(=O)N2CCc3c([nH]c4c(-c5ccc6c(c5)OCO6)cccc34)[C@@H]2C[C@@H]1N(C)C(=O)c1ccco1 | 1.47% |
| COC(=O)[C@]12C[C@H](CC(=O)NCc3ccccc3)C(=O)N(CCC3=CCCCC3)C1=C[C@H](C(C)(C)C)O[C@@H]2C | 0.06% |
| O=C(O)CSc1nccc2ccccc12 | 0.9% |
| COC1=C[C@H](C(=O)NCCNC(C)=O)[C@H](C)[C@@H](c2ccccc2)CC1=O | -2.16% |
| C/C(=N/NC(=S)Nc1ccccc1)c1ccc2c(c1)OCO2 | 8.71% (active) |
| C=CCn1c(SCC(N)=O)nnc1-c1ccccc1OC | -0.44% |
| Cc1nc(N2CCCCC2)sc1C=O | -0.55% |
| Brc1ccc(-c2noc(-c3ccccc3)n2)o1 | 7.04% (active) |
| O=C(NCCCN1CCOCC1)c1cc(-c2ccccc2F)no1 | -0.99% |
| COc1ccc(C(=O)CC(=O)c2ccc(C)cc2)c(O)c1 | -0.09% |
| Cc1ccc(NC(=O)c2ccc(Cl)nc2)cc1S(=O)(=O)N1CCOCC1 | -0.39% |

| Structure (SMILES) | activation |
| --- | --- |
| CCOC(=O)c1ccccc1NC(=O)c1c(N)n(C)c(=O)[nH]c1=O | -0.79% |
| COc1ccc(CN2C(=O)N3Cc4cc(OC)ccc4C3CS2(=O)=O)cc1 (stereo not given) | -4.29% |
| CCC1CCc2c(sc(NC(C)=O)c2C#N)C1 (stereo not given) | -0.54% |
| Cc1cc(=O)oc(C)c1C(=O)NCCN(C)Cc1ccccc1 | -0.39% |
| CN(CC(=O)NC(=O)Nc1ccccc1F)Cc1ccccc1 | -0.6% |
| CCN1C(=O)N[C@@H]2C[C@H](C(=O)N3CCCC3)[C@H](C)[C@H](c3ccccc3)C[C@@H]21 | 0.19% |
| Cc1cccc(NC(=O)Nc2ccc3c(c2)OCO3)n1 | 8.33% (active) |
| CCOC(=O)[C@]12CCCC=C1N(CCCOC)C(=O)[C@@H]2CC(=O)N1CCOCC1 | -0.67% |
| CC(C)(C)c1ccc(CSc2nnc(-c3cccs3)o2)cc1 | 1.61% |
| Cc1cnc(NC(=O)c2ccc(Cl)nc2)s1 | 7.6% (active) |
| CCOC(=O)c1cnn(Cc2ccccc2Cl)c1N | 1.1% |
| O=C(O)c1ccccc1CSc1nc2ccccc2s1 | 8.09% (active) |
| Cc1nc2ccc(S(=O)(=O)NCC(=O)O)cc2s1 | -0.41% |
| C=C1C(C(C)C)N(C)C2=NC(c3ccccc3)CC(=O)N12 (stereo not given) | -1.26% |
| Nn1c(SCC(=O)Nc2cccc3ccccc23)nnc1-c1cc(-c2ccc(F)cc2)n[nH]1 | -1.52% |
| COC(=O)[C@]12C[C@H](CC(=O)N3CCN(C(=O)C4CC4)CC3)C(=O)N(Cc3ccc4c(c3)OCO4)C1=C[C@H](C(C)(C)C)O[C@@H]2C | -0.45% |
| COc1cccc(CNC(=O)[C@H]2CCCN2C(=O)[C@H]2CCCN2C(=O)c2cc(F)cc(F)c2)c1 | -1.64% |
| O=C(O)CC(CC(=O)N1CCOCC1)c1ccccc1 (stereo not given) | -2.07% |
| CCOc1ccc(NC(=O)COC(=O)C2CCC(=O)N2)c([N+](=O)[O-])c1 (stereo not given) | 3.85% |
| CC(C)(C)c1ccc(C(=O)Nc2cc(Cl)c(Br)cc2C(=O)O)cc1 | 2.27% |
| COc1ccc(NC(=O)N(C)C[C@@H]2OCCCC[C@@H](C)Oc3ccc(NC(=O)NC4CCCCC4)cc3C(=O)N([C@H](C)CO)C[C@@H]2C)cc1 | -0.68% |
| CCCCCCCCN1C(=O)[C@@H](CC(=O)NCc2ccccc2)C[C@@]2(C(=O)OC)C1=C[C@H](C(C)(C)C)O[C@@H]2C | 1.65% |

— PubChem BioAssay AID652067 (The Scripps Research Institute Molecular Screening Center, 2013)
